Measured values taken from PubChem BioAssay (Tox21).
Several values for one entry are separate records, joined by “and”; a condition that tells them apart may be missing. Equal entries are not always repeated. Results filed as inconclusive are left out. A call without a number means that no potency is given here. The source holds several records for some structures; these can differ, active in one and inactive in another. Activity calls are given as the source filed them. Unless noted, calls come from the whole dose curve; as a rule, active = well fitted curve in the direction sought with a large enough effect in the repeat runs; inconclusive = weak or mixed curves; inactive = no such curve, though single readings can be large; an effect the other way counts as inactive or inconclusive.

Experiments:
[1] = qHTS assay to identify small molecule agonists of the sonic hedgehog signaling (Shh) pathway (AID 1259368; calls by dose curve;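 note: NIH/3T3-derived 3T3Gli1-Luc cells carrying a stable Gli1-driven firefly luciferase reporter; series mostly up to about 92 µM; nearly all actives have a fitted effect of over 15% in size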)
How it was run: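 NIH/3T3-derived 3T3Gli1-Luc cells with stably integrated Gli1-driven firefly luciferase, 2,000 cells/well, compounds added after 4 hr. Incubated 24 hr at 37C, 5% CO2; luminescence read after 30 min with luciferase reagent at room temperature.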

[2] = qHTS assay to identify small molecule antagonists of the sonic hedgehog signaling (Shh) pathway (AID 1259369; calls by dose curve; note: nearly all actives have a fitted effect of over 45% in size; note: potency is the fitted concentration of half-maximal effect)
How it was run: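 NIH/3T3-derived Gli1-Luc reporter cells plated 4 h, dosed with compound, then stimulated with conditioned medium for 24 h at 37 C. Firefly luciferase luminescence read after 30 min with detection reagent at room temperature.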

[3] = qHTS assay to identify small molecule agonists of the androgen receptor (AR) signaling pathway in the presence of an antagonist - cell viability counter screen (AID 1259379); note: nearly all actives have a fitted effect of over 25% in size; note: potency is the fitted concentration of half-maximal effect
How it was run: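 MDA-kb2 cells (MMTV-luciferase, AR/GR), 3,000/well, 5 h attachment, then 3.0 µM nilutamide (final) and compounds at 15 concentrations. Viability by CellTiter-Fluor fluorescence after 16 h at 37 °C, 0% CO2, in the reporter wells.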

[4] = qHTS assay to identify small molecule agonists of the estrogen receptor beta (ER-beta) signaling pathway - cell viability counter screen (AID 1259380); note: nearly all actives have a fitted effect of over 30% in size; note: potency is the fitted concentration of half-maximal effect
How it was run: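 ER-beta-UAS-bla HEK293T cells in medium with 2% charcoal-stripped FBS, pre-incubated 6 hr, then treated 16 hr at 37C. Cytotoxicity read in the same wells by CellTiter-Glo luminescence after 30 min at room temperature.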

[5] = biological target: Estrogen receptor (Homo sapiens) (UniProt P03372); assay: qHTS assay to identify small molecule agonists of the estrogen receptor alpha (ER-alpha) signaling pathway in the presence of an antagonist (AID 1259383; calls by dose curve; note: top concentration of the series differs between compounds; nearly all actives have a fitted effect of over 15% in size)
How it was run: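 VM7Luc4E2 cells express endogenous full-length ER-alpha with an ERE-luciferase reporter and were hormone-deprived for 5 days. Compounds at 15 concentrations were added with 10.0nM ICI-182,780 for 22hr at 37C. Luminescence was read with ONE-Glo.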

[6] = qHTS assay to identify small molecule agonists or antagonists of the thyroid stimulating hormone receptor (TSHR) signaling pathway - wild type cell line counter screen (AID 1259384; calls by dose curve)
How it was run: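 Wild-type HEK293 cells were plated 18 h at 37 C/5% CO2, pin-dosed with compound plus Ro20-1724 medium, held 30 min at room temperature, then given cAMP-d2 and anti-cAMP-cryptate; fluorescence was read after 1 h. Fifteen concentrations, triplicate.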

[7] = biological target: Thyrotropin receptor (Homo sapiens) (UniProt P16473); assay: qHTS assay to identify small molecule antagonists of the thyroid stimulating hormone receptor (TSHR) signaling pathway (AID 1259385; calls by dose curve; note: nearly all actives have a fitted effect of over 20% in size)
How it was run: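 TSHR-HEK293 cells were plated and held 18 h at 37C/5% CO2, then given compound plus Ro20-1724 and stimulated with TSH at 1.5 ng/mL final. After 30 min at room temperature, cAMP was detected with cAMP-d2/anti-cAMP-cryptate (1 h) by fluorescence.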

[8] = qHTS assay to identify small molecule agonists of the estrogen receptor alpha (ER-alpha) signaling pathway in the presence of an antagonist - cell viability counter screen (AID 1259386);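 note: cells exposed to compounds for 22 h at 37 °C before the viability read; nearly all actives have a fitted effect of over 30% in size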; note: potency is the fitted concentration of half-maximal effect
How it was run: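 Cell viability in VM7Luc4E2 cells (endogenous full-length ER-alpha) measured by CellTiter-Fluor fluorescence in the same wells as the luciferase screen. Cells pre-cultured 5 days in charcoal-stripped serum, then treated 22 h with compounds at 15 concentrations plus 10.0nM ICI-182,780.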

[9] = biological target: Progesterone receptor (Homo sapiens) (UniProt P06401); assay: qHTS assay to identify small molecule agonists of the progesterone receptor (PR) signaling pathway (AID 1346784; calls by dose curve; note: nearly all actives have a fitted effect of over 30% in size; note: potency is the fitted concentration of half-maximal effect)
How it was run: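 PR-UAS-bla HEK 293T cells carrying a UAS-driven beta-lactamase reporter were seeded in medium with 2% charcoal-stripped FBS, preincubated 6 hr at 37C, then exposed to compounds in DMSO for 16 hr; agonism was read by LiveBLAzer B/G FRET fluorescence.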

[10] = biological target: Progesterone receptor (Homo sapiens) (UniProt P06401); assay: qHTS assay to identify small molecule antagonists of the progesterone receptor (PR) signaling pathway (AID 1346795; active = well fitted inhibition curve with a large enough effect in the signal ratio in the repeat runs, not every such curve was filed as active; the % refers to the signal ratio)
How it was run: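 PR-UAS-bla HEK293T cells carrying a UAS-driven beta-lactamase reporter were plated in medium with 2% charcoal-stripped FBS and rested 6 hr at 37C. Compounds were added with 1 nM R5020 (final) for 16 hr, then FRET substrate loaded 2 hr at room temperature.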

[11] = qHTS assay to identify small molecule antagonists of the progesterone receptor (PR) signaling pathway - cell viability counter screen (AID 1346798); note: series mostly up to about 92 µM; nearly all actives have a fitted effect of over 50% in size
How it was run: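 PR-UAS-bla HEK293T cells in medium with 2% charcoal-stripped FBS were treated with compounds plus R5020 for 16 hr at 37C. Cell viability was then read by CellTiter-Glo luminescence after 30 min at room temperature in the same wells.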

[12] = qHTS assay to identify small molecule agonists of the progesterone receptor (PR) signaling pathway - cell viability counter screen (AID 1346799; calls by dose curve; note: nearly all actives have a fitted effect of over 45% in size)
How it was run: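 PR-UAS-bla HEK293T cells, 3,000 per well in medium with 2% charcoal-stripped FBS, were preincubated 6 hr at 37C, then exposed to compounds for 16 hr; viability was read as CellTiter-Glo luminescence after 30 min at room temperature.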

[13] = qHTS assay to identify small molecule antagonists of the TGF-beta/Smad signaling pathway - cell viability counter screen (AID 1346824); note: nearly all actives have a fitted effect of over 50% in size
How it was run: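 SBE-bla HEK 293T cells were plated overnight at 37 C, then given compounds in DMSO plus TGF-beta1 (added as 0.25 ng/mL solution) for 5 hr. After the bla read, CellTiter-Glo was added to the same wells and luminescence read after 30 min at room temperature.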

[14] = qHTS assay to identify small molecule agonists of the TGF-beta/Smad signaling pathway - cell viability counter screen (AID 1346829); note: top concentration of the series differs between compounds; nearly all actives have a fitted effect of over 45% in size
How it was run: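 Same-well cytotoxicity: CellTiter-Glo added after the 2 hr room-temperature beta-lactamase substrate step, luminescence measured 30 min later; cells had 5 hr of compound at 37 C.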

[15] = qHTS assay to identify small molecule agonists of the TGF-beta/Smad signaling pathway (AID 1346859; active = well fitted activation curve with a large enough effect in the signal ratio in the repeat runs, not every such curve was filed as active; the % refers to the signal ratio; note: series mostly up to about 77 µM)
How it was run: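 HEK 293T cells stably carrying a beta-lactamase reporter driven by the Smad binding element were seeded overnight, exposed to DMSO-dissolved compounds for 5 hr at 37 C, 5% CO2, then loaded with FRET substrate for 2 hr at room temperature.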

[16] = biological target: Estrogen receptor beta (Homo sapiens) (UniProt Q92731); assay: qHTS assay to identify small molecule agonists of the estrogen receptor beta (ER-beta) signaling pathway (AID 1259377; active = well fitted activation curve with a large enough effect in the signal ratio in the repeat runs, not every such curve was filed as active; the % refers to the signal ratio)
How it was run: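 ER-beta-UAS-bla HEK293T (GripTite) cells carrying a UAS-driven beta-lactamase reporter, in medium with 2% charcoal-stripped FBS, were exposed to compounds for 16 hr at 37C; LiveBLAzer B/G FRET substrate was then added and fluorescence read after 2 hours at room temperature.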

[17] = biological target: Estrogen receptor beta (Homo sapiens) (UniProt Q92731); assay: qHTS assay to identify small molecule antagonists of the estrogen receptor beta (ER-beta) signaling pathway (AID 1259378; active = well fitted inhibition curve with a large enough effect in the signal ratio in the repeat runs, not every such curve was filed as active; the % refers to the signal ratio)
How it was run: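 ER-beta-UAS-bla HEK293T (GripTite) cells in 2% charcoal-stripped FBS medium were preincubated 6 hr at 37C, dosed with compound, then stimulated with 1 nM E2 (final) for 16 hr; beta-lactamase reporter read by B/G FRET fluorescence after 2 hr substrate loading.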

[18] = biological target: Thyrotropin-releasing hormone receptor (Homo sapiens) (UniProt P34981); assay: qHTS assay to identify small molecule antagonists of the thyrotropin-releasing hormone receptor (TRHR) signaling pathway (AID 1346877; active = well fitted inhibition curve with a large enough effect in the repeat runs, not every such curve was filed as active; note: series mostly up to about 51 µM)
How it was run: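 TRHR-expressing HEK293 cells loaded with calcium dye for 2 h at 37 C; compounds pre-incubated 5 min at room temperature before TRH challenge at 1 nM final. Intracellular calcium fluorescence read kinetically for 3 min; 15 concentrations in triplicate.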

[19] = qHTS assay to identify small molecule antagonists of the estrogen receptor beta (ER-beta) signaling pathway - cell viability counter screen (AID 1259382); note: series mostly up to about 92 µM; nearly all actives have a fitted effect of over 55% in size
How it was run: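 ER-beta-UAS-bla HEK293T cells in 2% charcoal-stripped FBS medium, treated with compound plus 1 nM 17-beta-estradiol for 16 h at 37C. Viability read by CellTiter-Glo luminescence after 30 min at room temperature in the same wells.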

Chain of Thyrotropin receptor (Homo sapiens) (P16473 whole entry, looked up): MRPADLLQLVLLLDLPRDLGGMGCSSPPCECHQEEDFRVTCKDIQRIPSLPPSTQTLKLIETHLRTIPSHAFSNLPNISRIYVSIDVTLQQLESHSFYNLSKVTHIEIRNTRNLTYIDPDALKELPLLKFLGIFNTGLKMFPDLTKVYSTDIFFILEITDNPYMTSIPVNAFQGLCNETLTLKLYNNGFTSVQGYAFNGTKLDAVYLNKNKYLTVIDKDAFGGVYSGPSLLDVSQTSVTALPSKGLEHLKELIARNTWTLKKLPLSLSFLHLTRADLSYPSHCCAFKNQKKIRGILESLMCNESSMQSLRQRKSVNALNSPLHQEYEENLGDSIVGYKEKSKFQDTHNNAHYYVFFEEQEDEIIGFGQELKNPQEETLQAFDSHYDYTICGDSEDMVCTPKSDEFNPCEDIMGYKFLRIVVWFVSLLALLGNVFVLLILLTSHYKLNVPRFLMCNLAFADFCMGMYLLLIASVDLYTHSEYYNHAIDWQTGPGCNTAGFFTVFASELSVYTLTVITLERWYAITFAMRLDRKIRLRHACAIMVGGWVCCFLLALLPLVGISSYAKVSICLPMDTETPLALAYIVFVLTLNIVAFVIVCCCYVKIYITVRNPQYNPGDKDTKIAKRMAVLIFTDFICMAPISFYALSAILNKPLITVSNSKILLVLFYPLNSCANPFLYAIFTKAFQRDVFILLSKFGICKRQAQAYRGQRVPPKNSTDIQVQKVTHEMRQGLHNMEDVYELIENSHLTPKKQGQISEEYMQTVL
Chain of Estrogen receptor beta (Homo sapiens) (Q92731 whole entry, looked up): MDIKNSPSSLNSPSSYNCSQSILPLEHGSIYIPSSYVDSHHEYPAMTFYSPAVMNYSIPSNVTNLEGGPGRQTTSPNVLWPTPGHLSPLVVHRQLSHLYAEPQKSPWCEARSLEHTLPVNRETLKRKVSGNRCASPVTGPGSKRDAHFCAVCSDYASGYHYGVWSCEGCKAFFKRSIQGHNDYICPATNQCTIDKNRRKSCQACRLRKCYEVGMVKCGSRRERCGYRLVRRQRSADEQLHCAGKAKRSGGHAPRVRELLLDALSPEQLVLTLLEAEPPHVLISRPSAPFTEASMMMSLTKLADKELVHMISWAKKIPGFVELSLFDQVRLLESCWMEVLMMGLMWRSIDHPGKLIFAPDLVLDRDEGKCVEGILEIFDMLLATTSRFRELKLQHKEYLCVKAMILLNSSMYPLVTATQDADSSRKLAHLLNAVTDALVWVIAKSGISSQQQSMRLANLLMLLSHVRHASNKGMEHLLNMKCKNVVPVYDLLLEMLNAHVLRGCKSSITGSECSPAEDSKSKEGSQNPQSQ
Chain of Estrogen receptor (Homo sapiens) (P03372 whole entry, looked up): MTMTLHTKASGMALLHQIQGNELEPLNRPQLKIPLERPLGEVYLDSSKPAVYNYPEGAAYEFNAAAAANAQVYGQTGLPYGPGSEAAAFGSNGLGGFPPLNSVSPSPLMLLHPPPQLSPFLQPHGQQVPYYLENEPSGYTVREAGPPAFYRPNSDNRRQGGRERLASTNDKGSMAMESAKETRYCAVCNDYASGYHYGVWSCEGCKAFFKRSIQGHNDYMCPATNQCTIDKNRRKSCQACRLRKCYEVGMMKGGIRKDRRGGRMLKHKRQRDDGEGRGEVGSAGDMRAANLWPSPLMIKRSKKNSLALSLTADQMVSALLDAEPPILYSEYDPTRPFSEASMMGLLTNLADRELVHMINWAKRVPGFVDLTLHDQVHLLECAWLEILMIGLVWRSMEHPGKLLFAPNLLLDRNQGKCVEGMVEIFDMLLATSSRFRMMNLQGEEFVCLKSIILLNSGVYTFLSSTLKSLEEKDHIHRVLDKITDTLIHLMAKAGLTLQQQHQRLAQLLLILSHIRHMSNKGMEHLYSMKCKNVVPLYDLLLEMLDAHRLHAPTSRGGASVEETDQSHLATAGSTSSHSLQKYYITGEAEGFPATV
Chain of Progesterone receptor (Homo sapiens) (P06401 whole entry, looked up): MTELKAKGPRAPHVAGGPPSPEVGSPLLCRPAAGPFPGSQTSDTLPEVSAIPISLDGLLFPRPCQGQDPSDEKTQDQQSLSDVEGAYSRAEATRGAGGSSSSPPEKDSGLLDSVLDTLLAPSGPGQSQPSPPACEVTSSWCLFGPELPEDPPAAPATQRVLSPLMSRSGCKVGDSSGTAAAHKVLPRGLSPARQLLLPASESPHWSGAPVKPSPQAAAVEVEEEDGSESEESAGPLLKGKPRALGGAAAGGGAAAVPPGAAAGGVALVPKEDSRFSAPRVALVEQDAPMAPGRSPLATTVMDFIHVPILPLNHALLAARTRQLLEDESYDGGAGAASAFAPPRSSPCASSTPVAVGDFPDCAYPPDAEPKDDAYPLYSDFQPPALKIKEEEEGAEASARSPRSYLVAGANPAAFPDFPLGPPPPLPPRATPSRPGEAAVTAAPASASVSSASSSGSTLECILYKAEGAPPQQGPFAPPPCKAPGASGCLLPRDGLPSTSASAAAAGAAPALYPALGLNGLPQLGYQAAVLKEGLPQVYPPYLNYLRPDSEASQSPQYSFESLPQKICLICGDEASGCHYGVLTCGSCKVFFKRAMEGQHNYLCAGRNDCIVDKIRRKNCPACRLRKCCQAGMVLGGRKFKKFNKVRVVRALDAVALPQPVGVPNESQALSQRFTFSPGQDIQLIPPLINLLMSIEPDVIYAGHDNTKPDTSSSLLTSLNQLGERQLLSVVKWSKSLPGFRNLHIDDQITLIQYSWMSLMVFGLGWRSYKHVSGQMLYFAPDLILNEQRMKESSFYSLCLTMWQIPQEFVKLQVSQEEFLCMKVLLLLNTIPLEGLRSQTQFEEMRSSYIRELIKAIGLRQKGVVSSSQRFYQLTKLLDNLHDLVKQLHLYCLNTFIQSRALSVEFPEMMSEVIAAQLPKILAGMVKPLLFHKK
Chain of Thyrotropin-releasing hormone receptor (Homo sapiens) (P34981 whole entry, looked up): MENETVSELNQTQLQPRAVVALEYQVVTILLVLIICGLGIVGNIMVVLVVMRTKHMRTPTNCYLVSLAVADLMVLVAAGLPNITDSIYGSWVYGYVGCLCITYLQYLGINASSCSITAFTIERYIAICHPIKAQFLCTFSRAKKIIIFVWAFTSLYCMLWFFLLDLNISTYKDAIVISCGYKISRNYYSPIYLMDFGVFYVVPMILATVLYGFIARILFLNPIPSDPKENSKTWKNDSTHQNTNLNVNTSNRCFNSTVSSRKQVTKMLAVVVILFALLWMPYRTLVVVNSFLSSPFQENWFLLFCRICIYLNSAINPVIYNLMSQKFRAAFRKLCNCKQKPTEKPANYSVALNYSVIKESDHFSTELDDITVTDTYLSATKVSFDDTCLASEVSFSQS

Row | SMILES | outcome [1] | Potency [2] | Potency [3] | Potency [4] | Potency [5] | outcome [6] | outcome [7] | Potency [8] | Potency [9] | outcome [10] | Potency [11] | Potency [12] | outcome [13] | Potency [14] | outcome [15] | outcome [16] | Potency [17] | outcome [18] | Potency [19]
1 | Nc1ccc(S(=O)(=O)Nc2nccs2)cc1 | inactive | inactive | inactive | inactive | inactive | inactive | inactive | inactive | inactive | inactive | inactive | inactive | inactive | inactive | inactive |  |  |  | 
2 | O=C(O)/C=C\C(=O)O | inactive | inactive | inactive | inactive |  | inactive | inactive | inactive | inactive | inactive | inactive | inactive | inactive | inactive | inactive | inactive | inactive | inactive | 
3 | O=C1NC(=O)c2ccccc21 | inactive | inactive | inactive | inactive |  | inactive | inactive | inactive | inactive | inactive | inactive | inactive | inactive | inactive | inactive |  |  |  | inactive
4 | Cn1c(=O)c2[nH]cnc2n(C)c1=O | inactive | inactive | inactive | inactive | inactive | inactive | inactive | inactive | inactive | inactive | inactive | inactive | inactive | inactive | inactive |  |  | inactive | inactive
5 | O=C1CN(/N=C/c2ccc([N+](=O)[O-])o2)C(=O)N1 | inactive | 48.4 µM (active) and 27.3 µM (active) and inactive | 27.2 µM (active) and 61.1 µM (active) and 23.7 µM (active) |  | inactive | inactive | inactive | 30.5 µM (active) and 54.5 µM (active) and 18.8 µM (active) | inactive | inactive | inactive | inactive | inactive | inactive | inactive | inactive |  | inactive | 
6 | O=C(C1CCCCC1)N1CC(=O)N2CCc3ccccc3C2C1 (stereo not drawn) | inactive | inactive | inactive | 43.2 µM (active) and inactive |  |  |  | inactive | inactive | inactive | inactive | inactive | inactive | inactive |  |  |  | inactive | 
7 | O=S(=O)(O)NC1CCCCC1 | inactive | inactive | inactive | inactive |  | inactive | inactive | inactive | 4.12 µM (active) and inactive | inactive | inactive | inactive | inactive | inactive | inactive |  |  |  | inactive
8 | Cc1cc(=O)[nH]c(=S)[nH]1 | inactive | inactive | inactive | inactive | inactive | inactive | inactive | inactive | inactive | inactive | inactive | inactive | inactive | inactive | inactive |  |  | inactive | 
